The assay deals with Histone deacetylase 8 (Homo sapiens) (UniProt Q9BY41). The assay can be described thus: inhibitors of recombinant human HDAC8 – biochemical, selectivity assay for E-cadherin restoration project, profiling panel (AID 651908).

Activity calls are given as the source filed them. The rule behind the calls is not given here.

Chain of Histone deacetylase 8 (Homo sapiens) (Q9BY41 whole entry, looked up): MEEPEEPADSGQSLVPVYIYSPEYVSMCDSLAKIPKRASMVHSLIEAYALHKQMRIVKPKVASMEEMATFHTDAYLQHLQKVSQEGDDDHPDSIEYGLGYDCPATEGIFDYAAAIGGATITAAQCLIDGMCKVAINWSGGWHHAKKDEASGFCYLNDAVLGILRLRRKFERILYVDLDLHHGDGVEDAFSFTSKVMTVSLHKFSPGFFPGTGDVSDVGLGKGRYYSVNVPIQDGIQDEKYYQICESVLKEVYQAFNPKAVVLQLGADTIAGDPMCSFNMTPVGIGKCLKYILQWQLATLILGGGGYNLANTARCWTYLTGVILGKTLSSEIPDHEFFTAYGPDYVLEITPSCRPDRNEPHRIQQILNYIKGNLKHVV

On to `O=C(NCCCNC(=O)c1ccc[nH]c1=O)c1cc(-c2ccccc2)on1`, for which the outcome was inactive.

For the origin of these results see PubChem BioAssay AID651908 (Vanderbilt Specialized Chemistry Center, 2012).
